# High-throughput results (PubChem)
# CASP6 VEID inh = inhibitors of human caspase-6; P55212; purified caspase-6, Z-VEID-R110 cleavage fluorescence; inhibition, % at 12.5 µM; 350,000 tested, 0.53% active; AID 686996;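 active means mean inhibition across replicates at least about 35%, with every replicate also reaching that limit, limit read from the data; inconclusive means only one of the two criteria met; inactive means neither criterion met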;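 further: 0% = median of neutral control wells and 100% = no fluorescence left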
# N-glyco inh = N-linked glycosylation inhibition; D54 ERlucT glycosylation luciferase reporter, 24 h; percent of 100 nM tunicamycin response; reporter increase, % at 12.5 µM; 360,000 tested, 0.23% active; AID 588692;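 active means mean luciferase reporter signal, scaled so untreated is 0 and the glycosylation-blocking control 100, at or above a set limit in every replicate; inconclusive means mean reaches the limit but not every replicate does; inactive means mean below the limit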;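 further: luciferase carries N-glycosylation sites so blocking glycosylation raises the light; 0% = median of neutral control wells and 100% = median of 100 nM tunicamycin wells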
# NSD2 inh = NSD2 (human) methyltransferase inhibition; O96028; inhibition, % at 12.5 µM; NSD2 peptide methylation, AlphaScreen, 120 min; 310,000 tested, 0.54% active; in the data active means inhibition above about 50%
# RAD54 inh = RAD54 (human) branch migration inhibition | AID 602329 | inhibition, % at 10.4 µM | Q92698 | RAD54 Holliday junction branch migration, FAM/BHQ fluorescence | 360,000 tested, 0.14% active;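 active means mean normalized replicate activity at least 40 and at least half of replicates scoring 40 or more; inconclusive means only one of the two criteria met; inactive means mean below 40 and under half of replicates reaching 40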;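 further: 0% = median of neutral control wells and 100% = median of positive control wells; inhibitors cause a drop in the FAM fluorescence signal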
# RAD52 anneal inh = blocks human RAD52 DNA annealing | recombinant RAD52 DNA annealing, FRET fluorescence | inhibition, % at 18.7 µM | 360,000 tested, 0.46% active;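 active means every replicate showing at least 50% inhibition; inconclusive means mean inhibition at least 50% but not in every replicate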
# DNA binder FP = counter-screen for RAD52 inhibitors: DNA binding compounds; shares compounds with RAD52 anneal inh; Salmon sperm DNA/acridine orange FP displacement; AC50, µM; 1,000 tested, 8% active; AID 652128;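 active means fitted half-maximal concentration for signal loss at or below twice the highest dose tested, in every separate run, actives reach about 64 µM in these data; inconclusive means runs disagree, or flat partial signal loss, or poor fit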
# CASP1 counter = selectivity counter-screen: inhibitors of human caspase-1. shares compounds with CASP6 VEID inh. purified caspase-1, Z-YVAD-R110 cleavage fluorescence. activity change, negative = inhibition, % at 35 µM. 100 tested, under 10 active. AID 743289;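 active means compounds lowering fluorescence whose fitted half-maximal concentration is no more than twice their top tested dose; inconclusive means flat fit with 30 to 70% inhibition, or poor fit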
# AlphaScreen art = AlphaScreen assay artifact in NSD2 counter-screen | 1,500 tested, 9.4% active | AlphaScreen artifact counterscreen, preloaded methylated H4 peptide | AC35, µM (top dose mostly 10 µM), for inactives: at the top dose activity change, negative = signal loss | shares compounds with NSD2 inh; call rule not given here
# An asterisk follows results filed as active; i = inactive; ? = inconclusive; . = no result shown. The list is not random: actives were taken first. Their share in the collection is about 1.2%.
SMILES,CASP6 VEID inh,N-glyco inh,NSD2 inh,RAD54 inh,RAD52 anneal inh,DNA binder FP,AlphaScreen art,others
O=C(O)CC1NC(=S)N(Cc2ccccc2)C1=O (stereo not given),2,3,7,-7,-4,.,.,
NCCCC[C@H]1CNC(=S)N1CC1CCCCC1,-101,-1,.,6,85*,i,.,
O=C(Nc1ccc(O)cc1C(=O)O)c1ccc2c(c1)C(=O)N(Cc1ccco1)C2=O,.,-6,1,-1,.,.,.,
Cc1cccc(OCC(=O)Nc2ccncc2)c1C,14,1,1,1,9,.,.,
CS(=O)(=O)N1CC(=O)N2[C@H](CO)[C@H](c3ccc(C#Cc4cccc(F)c4)cc3)[C@@H]2C1,1,.,.,.,-23,.,.,
Cc1ccc(-c2ccc([C@H]3[C@H]4CN(S(=O)(=O)c5cccc(C)c5)CCCCN4[C@H]3CO)cc2)cc1,0,.,.,5,26,.,.,
CCCCN(CCCNC(=S)NCCCc1cnc[nH]1)c1ccc(Br)cn1,-13,1,.,1,55*,i,.,
CN(C)c1ccc(C=c2c3ccccc3n3c2c2c([n+]3C)CCCC2)cc1,.,70*,71*,.,89*,6.9µM*,4.5µM*,
COC(=O)C1=C(C)N(Cc2cccc(C(F)(F)F)c2)C(=NCc2ccc(C(F)(F)F)cc2)NC1c1ccc(C(F)(F)F)cc1 (stereo not given),-6,.,.,.,-18,.,.,
COc1cc(NCCCCC(C)N)c2nccc(C)c2c1 (stereo not given),93*,-1,129*,10,76*,i,-11%,CASP1 counter=-5
COc1ccc(NC(=S)NC23CN4CN(CN(C4)C2)C3)c(OC)c1,-87,0,6,.,86*,i,.,
CN(C)c1ccc(/C=N/n2c(C3CCCCC3)n[nH]c2=S)cc1,-1,-5,1,-14,97*,i,.,
CC[n+]1ccc(/C=C/c2ccc(N(C)C)cc2)c2ccccc21,-7,?,94*,.,60*,13µM*,8.7µM*,
CCOC(=O)c1cnc2c(ccc3ccccc32)c1NCCN(C)C,-8,9,18,80*,79*,i,.,
O=C1c2cccc(NCCCNCCO)c2C(=O)c2cccc(NCCCNCCO)c21,-45,-18,88*,.,91*,1.5µM*,4.2µM*,
CN(C)C(=O)c1cccc(-c2ccc([C@@H]3[C@@H](C#N)N(C(=O)C4CC4)[C@@H]3CO)cc2)c1,-3,.,.,2,5,.,.,
NC(=NCc1ccc2c(c1)OCO2)NC(=O)c1ccccc1,7,1,88*,.,51*,i,0%,
CCCN(CCC)CCCNC(=S)Nc1ccc2nc(N3CCN(CC)CC3)cc(C)c2c1,-62,-2,70*,.,97*,i,-10%,
COc1ccc(OC)c2nc3c(C(=O)NCCN(C)C)cccc3nc12,-20,91*,6,.,105*,4.7µM*,.,
CN1C(=O)c2cc(NC(=O)C3CCCC3)ccc2OC[C@@H]2O[C@@H](CC(=O)NCC(F)(F)F)CC[C@@H]21,-2,.,.,-12,3,.,.,
O=C([C@@H]1[C@@H](CO)[C@@H]2Cn3c(cccc3=O)[C@H]1N2CC1CCCCC1)N1CCOCC1,-1,.,.,18,13,.,.,
CN1C(=O)c2cc(NC(=O)Cc3ccccc3)ccc2OC[C@H]2O[C@H](CC(=O)NCC3CC3)CC[C@H]21,.,.,.,-4,-1,.,.,
COc1ccc(NC(=O)N(C)C[C@@H]2Oc3ccc(NC(=O)Nc4ccc(F)cc4)cc3CC(=O)N([C@@H](C)CO)C[C@H]2C)cc1,-1,.,.,4,-2,.,.,
Cc1c(CCOC(=O)c2ccc(Cl)cc2Cl)sc[n+]1CC(=O)c1ccc(Br)cc1,-14,-2,-2,30,37,i,.,
COc1ccc(S(=O)(=O)Nc2cccc3c2O[C@H](CN(C)S(=O)(=O)c2ccc(F)cc2)[C@@H](C)CN([C@H](C)CO)C3=O)cc1,0,.,.,9,5,.,.,
CCN(CC)CCCNc1nc2ccccc2c2[nH]c3ccc(OC)cc3c12,-21,-20,56*,.,105*,6.5µM*,-7%,
